Sm TGR block: S. mansoni TGR enzyme inhibition. Q962Y6. purified TGR, DTNB reduction, TNB absorbance 405 nm. Potency, µM (doses to about 114 µM), for inactives: at the top dose activity change, negative = inhibition, usual class: inhibitors. 3% of 360,000 active. AID 485364; note: nearly all actives have a fitted effect of over 60% in size
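TGR 20 nM + NADPH 100 uM (dispensed conc.), cpd preinc 15 min RT; start with NADPH (500 uM addition) then DTNB (15 mM addition). Kinetic TNB absorbance, 405 nm filter. Four-parameter Hill fit across titration.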
TbPYK inhibitor: T. brucei pyruvate kinase inhibition. Potency, µM (highest dose often 76.8 µM), for the others: at the highest dose activity, negative = inhibition, actives largely listed as inhibitors. 0.12% of 410,000 active. TbPYK enzyme, Kinase-Glo Plus ATP luminescence, 45 min. AID 624173; note: nearly all actives have a fitted effect of over 50% in size
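Activity of T. brucei pyruvate kinase was followed by Kinase-Glo Plus luminescence after the enzyme reacted 45 min at room temperature with 130 uM ADP (final) and substrate. Test compounds were added before ADP at multiple concentrations.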
RE007 growth inh: less growth of the S. pombe RE007 Vpr strain; S. pombe RE007 Vpr strain, BacTiter-Glo ATP luminescence, 24 h; Potency, µM (doses to about 92.2 µM), inactives show at the top dose activity change, negative = less growth, hits mostly inhibitors; 0.21% of 360,000 active; AID 651644; active = well fitted falling curve with a large enough effect; inconclusive = small, poorly fitted or top-dose-only effect; inactive = no such curve, though single readings can be large or run the other way; note: nearly all actives have a fitted effect of over 50% in size
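Fission yeast strain RE007, carrying one chromosomally integrated HIV-1 vpr copy, was seeded at OD 0.01 in PMG+AL medium with 23 nL pinned compound. After 24 h at 30 °C and 99% humidity, viability was read by BacTiter-Glo luminescence.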
FMDV antiviral: foot and mouth disease virus antiviral activity; FMDV antiviral cell-based qHTS; Potency, µM (doses to about 57.9 µM), for the others: at the highest dose activity change, negative = inhibition, actives largely listed as inhibitors; 1.2% of 410,000 active; AID 1159524; calls by dose curve; tested in HEK293T cells; note: read-out not given here; nearly all actives have a fitted effect of over 45% in size
* hit, by the source's call; u = inconclusive; x = no result given; [ ] = dose if it differs, or a comment. This is a sample that favours compounds with a hit; in the whole collection about 3.7% have one here. Unless noted, calls come from the whole dose curve; as a rule, active = well fitted curve in the direction sought with a large enough effect; inconclusive = small, poorly fitted or top-dose-only effect, or another doubt; inactive = no such curve, though single readings can be large; an effect the other way counts as inactive or inconclusive. % is set by controls: 0 for no effect and ±100 for the full control effect; potency is the fitted concentration of half-maximal effect.

SMILES	Sm TGR block	TbPYK inhibitor	RE007 growth inh	FMDV antiviral
CCOc1ccc(CCNC(=O)CCc2cn(Cc3ccc(F)cc3)c3ccccc23)cc1	1.2%	-1.4%	x	-14.6%
CCCN1CCC(=O)N([C@H](CSc2ccc(C)cc2)CC(C)C)CC1	39.8µM*	-3.5%	16.2%	24.3%
COc1ccccc1OCc1ccc(C(=O)Nc2ccncc2)o1	9.2%	-12.8%	-2.7%	14.1µM*
CCCCCCCCCCCCCCCC(=O)O[C@@H]1CC(C)=C(\C=C/C(C)=C\C=C/C(C)=C\C=C\C=C(C)\C=C\C=C(C)\C=C\C2=C(C)C[C@@H](OC(=O)CCCCCCCCCCCCCCC)CC2(C)C)C(C)(C)C1	x	1.6%	x	x
Cc1cc(-n2c(C)nc3ccccc3c2=O)ccc1NC(=O)C(F)(F)F	7.0%	0.7%	x	-23.0%
O=C(Cn1nc(Cl)nc1Cl)c1cc2ccccc2oc1=O	14.1µM*	-4.4%	-27.5%	-17.6%
C#CC[N+](C)(C)CCCCCCCCCC	3.1%	-0.7%	-8.3%	0.0%
CCc1nc2c(OCc3ccccc3)cccn2c1N(C)C(=O)COc1ccccc1	x	-3.5%	-29.9%	-22.5%
COc1ccc(C(C(=O)NCc2ccccc2)N(C(=O)Cn2nnc3ccccc32)c2ccc(F)cc2)cc1 (stereo not drawn)	0.8%	-1.9%	x	19.3%
Oc1c(Br)cc(Br)cc1/C=N/c1nccs1	3.98µM*	-5.1%	u	-9.8%
C=CCn1c(-c2cccn(Cc3cccc(Cl)c3)c2=O)n[nH]c1=S	10.9%	8.91µM*	8.9%	-2.3%
Cc1cccc(NC(=O)CSc2nnc(-c3ccco3)c(-c3ccco3)n2)c1C	3.55µM*	u	6.9%	-5.0%
O=C1NC(c2cn(-c3ccccc3)nc2-c2cccs2)C(C(=O)c2cccnc2)C(O)(C(F)(F)F)N1 (stereo not drawn)	u	-11.1%	-24.8%	-1.6%
CCCCCOc1ccc(C)cc1CN(CCCl)CCCl	11.2µM*	-0.4%	u	-3.9%
COc1ccc(-c2nc(S(=O)(=O)c3ccc(C)cc3)c(NCc3ccccc3)o2)cc1	12.6µM*	0.3%	x	24.0%
COc1ccc(C2=NN(S(C)(=O)=O)C(c3cn(-c4ccccc4)nc3-c3cccs3)C2)cc1 (stereo not drawn)	0.3%	-2.4%	x	29.4%
COc1cc(Cl)c(NC(=O)CN(C)S(=O)(=O)c2ccc3[nH]c4c(c3c2)CCCC4)c(OC)c1	4.3%	0.7%	x	u
Cc1nn(Cc2ccc(Cl)cc2)c(C)c1NC(=O)c1noc2c1CCc1ccccc1-2	2.7%	3.4%	-6.4%	39.8µM*
COn1c2c(c3c4nonc4ccc31)CCCC2	28.2µM*	5.2%	-15.8%	x
Cc1cc(C)c2[nH]c(=O)c(CN(Cc3ccco3)C(=O)C3CCCO3)cc2c1 (stereo not drawn)	25.1µM*	0.8%	-2.2%	-20.3%
Cc1ccc(-c2nc(C)c(CCNS(=O)(=O)c3ccccc3F)s2)cc1	0.7%	-1.5%	x	24.6%
Cc1ccc(CN(C)C(=O)CCc2c[nH]c3ccccc23)o1	-11.0%	-2.4%	-8.0%	3.6%
CC(CN1CCOCC1)C(Cc1ccccc1)(Cc1ccccc1)C(=O)N1CCCC1 (stereo not drawn)	x	-12.1%[157 µM]	x	x
O=C1/C(=C/c2cccnc2)SC(=S)N1CC1CCCO1 (stereo not drawn)	-10.0%	-2.8%	6.2%	11.3%
O=C(CCCO)NNc1c2ccccc2nc2ccccc12	1.3%	-0.4%	-0.8%	-3.2%
SMILES	Sm TGR block	TbPYK inhibitor	RE007 growth inh	FMDV antiviral
O=C(CNC(=O)c1ccco1)NCC(=O)OCc1cccc(Cl)c1	-44.7%	-0.5%	8.4%	16.7%
CC(=O)c1cccc(NC(=O)C(Cc2ccccc2)NS(=O)(=O)c2ccc(Br)s2)c1 (stereo not drawn)	2.6%	0.4%	x	5.1%
CO/N=C1/CC2(CC3CC(C/C=C(/C)CC(C)/C=C\C=C4\COC5C(O)C(C)=CC(C(=O)O3)C45O)O2)OC(/C(C)=C/C(C)C)C1C (stereo not drawn)	x	-9.5%	x	x
CC(=O)NC(c1cc(F)c2cccnc2c1O)C(C)C (stereo not drawn)	-15.2%	x	x	x
CCOC(=O)C(C#N)C(Cc1ccccc1)c1ccco1 (stereo not drawn)	44.7µM*	3.1%	-17.5%	-14.2%
COc1ccc(N2CCN(c3ncnc4c3cnn4-c3ccc(F)cc3)CC2)cc1	3.6%	-11.7%	x	-4.2%
Cc1ccc(S(=O)(=O)NC2CCCCCCC2)cc1	3.1%	-12.1%	-8.9%	40.9%
CCOc1ccc(C(c2c(O)cc(C)n(CCOC)c2=O)N2CCN(c3ccc(F)cc3)CC2)cc1 (stereo not drawn)	5.62µM*	-7.9%	x	0.0%
COc1ccc(C(=O)/C=C/C(=O)N(CC(=O)NC2CCCCC2)CC2CCCO2)c(O)c1 (stereo not drawn)	1.26µM*	u	-1.6%	7.94µM*
CCCN1C(=O)/C(=C/c2ccc3c(c2)OCO3)NC1=S	-10.5%	-11.6%	-19.8%	-12.4%
CCOC(=O)c1ccc(N2C(=O)C=CC2=O)cc1	0.501µM*	31.6µM*	5.62µM*	0.0%
Fc1ccccc1N1CCN(c2nnc(C(F)(F)F)c3nnn(Cc4ccccc4)c23)CC1	0.0%	1.1%	x	0.0%
COc1ccc(OC)c(NC(=O)CSc2ccc(-c3cccs3)nn2)c1	7.7%	u	x	-19.9%
C=CCOc1ccc(C2/C(=C(\O)c3ccc4c(c3)CC(C)O4)C(=O)C(=O)N2CCN2CCOCC2)cc1OCC (stereo not drawn)	39.8µM*	4.7%	-6.5%	-13.3%
O=C(C1CCC(CNc2nc(=S)[nH]c3ccccc23)CC1)N1CCN(c2ccc(F)cc2)CC1 (stereo not drawn)	-1.3%	-5.5%	-6.7%	17.8µM*
O=C(Oc1cccc(Nc2ncnc3ccccc23)c1)c1ccccc1Cl	-2.5%	-0.6%	u	17.8µM*
CCOc1ccc(NC(=O)c2nnn(-c3ccc(F)c(Cl)c3)c2C)cc1	1.8%	-2.0%	x	0.9%
COc1ccccc1CNC(=O)CCCc1nnc2n(CC(C)C)c(=O)c3sccc3n12	5.5%	-4.7%	x	-18.7%
Cc1ccc(C(=O)NCc2ccc(N3CCN(C(=O)OC(C)(C)C)CC3)cc2)cc1	-28.8%	4.3%	3.6%	u
Cc1cccc(/C=C/c2onc(C)c2[N+](=O)[O-])n1	x	-2.5%	u	14.1µM*
CCc1ccc(OCC(=O)N(Cc2ccco2)Cc2ccco2)cc1	-2.3%	0.1%	x	-12.3%
O=[N+]([O-])c1cccc(C=NNc2ccc3ccccc3n2)c1O	x	-8.1%	u	10µM*
CC(/C=N/n1c(-c2cc(C)[nH]n2)n[nH]c1=S)=C\c1ccco1	12.6µM*	u	1.7%	2.3%
Cc1ccc(C2CC(c3cccs3)=NN2C(=O)CCl)cc1 (stereo not drawn)	2.51µM*	-7.0%	14.2%	17.8µM*
O=C(COc1ccccc1)NNc1c2ccccc2nc2ccccc12	5.9%	0.2%	-2.9%	25.1µM*
SMILES	Sm TGR block	TbPYK inhibitor	RE007 growth inh	FMDV antiviral
CCOC(=O)c1[nH]c(Cc2[nH]c(C(=O)OCC)c(C)c2CCC(=O)OC)c(CCC(=O)OC)c1C	7.94µM*	6.3%	-6.8%	1.7%
CN(C)C(=O)c1ccc(NC(=O)c2ccc(-c3ccc(Cl)cc3)o2)cc1	31.6µM*	1.1%	6.1%	-2.6%
Cc1c(NC(=O)CN(c2ccc(F)cc2)S(=O)(=O)c2ccccc2)c(=O)n(-c2ccccc2)n1C	10µM*	1.9%	-6.0%	-24.3%
CCN(CC)Cc1cc(C(C)=O)ccc1OCC(C)C	17.8µM*	0.5%	-3.7%	-7.4%
Cn1cnc([N+](=O)[O-])c1Sc1ccc([N+](=O)[O-])cc1	x	-4.8%	34.4%	22.4µM*
Cc1ccc(C(=O)N/C(=C/c2ccco2)C(=O)Nc2cccc(C(=O)O)c2)cc1	44.7µM*	u	-11.0%	15.7%
